This note sets out measurements from paper PMC5540273 (PLoS ONE, 2017).

The subject of assay [1] is T1, VPS34.
T1 construct: gene PIK3C3

Assay [2] has as its system AAK1. The settings on record: concentration: 1 μM, replicates: in singlicate; n = 1.
For assay [3], the system named is ABL1-nonphosphorylated. The settings on record: concentration: 1 μM, replicates: in singlicate, n = 1.
Assay [4] deals with ABL1-phosphorylated. The settings on record: concentration: 1 μM, replicates: in singlicate, n = 1.
Assay [5] relates to ABL2. The settings on record: concentration: 1 μM, replicates: in singlicate, n = 1.
For assay [6], the system named is ACVR1B. The settings on record: concentration: 1 μM, replicates: in singlicate, n = 1.
Assay [7] relates to ACVR1. To be noted: concentration: 1 μM, replicates: in singlicate, n = 1.
For assay [8], the system named is TGFBR1.
Assay [9] deals with TGFBR2.

Values joined by “and” are separate entries in the source; they are usually repeats but may differ in a detail not shown here. Equal entries are not always repeated. Where two headings read alike, the source gives them in different places.
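Wherever %Inh is given: KINOMEscan kinase panel screen.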
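Wherever Kd is given: kd values determined as follow-up on hits from a single-replicate KINOMEscan panel screen.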

For orientation: Kd means a measure of binding affinity in units of concentration. Low values mean tighter binding, high ones weaker binding. In turn, `O=c1cc(N2CCOCC2)nc2n(Cc3cccc(Cl)c3Cl)c(C3CC3)nn12` [GSK2358994] registered a Kd in [1] of 0.39 nM. For the same compound, the “%Inh” value in assay [2] was determined as 14%; in [3] it was 28%; in assay [4] it was 20%; in assay [5], 5%; in assay [6] it was 0%; in [7], 0%.
For `N#Cc1ccc(-c2cc(-c3c[nH]nc3-c3ccccn3)ccn2)cc1` [GW693028], the values for the Kd in assay [8] and in assay [9] were 150 nM and 580 nM, respectively. For the same compound, the “%Inh” value in [2] is given as 0%; in assay [3], 7%; in assay [4] it was 29%; in assay [5] it was 10%; in assay [6], 56%; in assay [7] it was 59%.
In the case of `COC(=O)Nc1nc2cc(Oc3ccc(NC(=O)Nc4cc(F)ccc4F)cc3)ccc2[nH]1.Cl` [GW701424], the “%Inh” value is reported as 30% in [2]; 94.5% in [3]; 40% in assay [4]; 74% in assay [5]; 0% in [6]; 0% in assay [7].
`Fc1ccc(-c2ncn(CCCN3CCOCC3)c2-c2cccnc2)cc1` [SB-211743]: the “%Inh” value in assay [2] turned out to be 0%; in assay [3] it was 30%; in [4] it was 34%; in [5] it was 0%; in assay [6], 0%; in assay [7], 2%.
Regarding `[2H]C([2H])(c1cccc(C(F)(F)F)c1C)n1ccn2c(=O)nc(N3CCOCC3)cc12` [GSK2336394], the “%Inh” value in [2] is recorded as 0%; in assay [3], 0%; in assay [4], 0%; in assay [5], 17%; in assay [6] it was 0%; in [7] it was 0%.
Take `C[C@@H](Oc1cc(-n2cnc3ccc(NC(=O)NC(C)(C)C)cc32)sc1C(N)=O)c1ccccc1Cl` [GSK346294]: the “%Inh” value turned out to be 15% in assay [2]; 0% in assay [3]; 0% in assay [4]; 9% in assay [5]; 0% in assay [6]; 0% in assay [7].
For the compound `Cl.Oc1cccc(Nc2ccnc3cc(-c4ccncc4)ccc23)c1` [GW494601], the “%Inh” value amounted to 42% in [2]; 100% in assay [3]; 99.9% in assay [4]; 99.4% in assay [5]; 67% in assay [6]; 99.8% in [7].
Take `COc1ccc(Nc2ncc(C#N)c(Nc3ccccc3C(N)=O)n2)cc1N1CCN(C)CC1.Cl` [GSK1558669]: the “%Inh” value in [2] is recorded as 97.2%; in assay [3], 100%; in assay [4], 100%; in [5] it was 99.2%; in [6], 33%; in assay [7] it was 33%.
On to `COc1cc2ncn(-c3cc(OCc4sccc4Cl)c(C(N)=O)s3)c2cc1OC` [GSK448459], for which the “%Inh” value in [2] is 42%; in [3] it was 0%; in assay [4], 3%; in [5] it was 17%; in assay [6] it was 0%; in assay [7], 18%.
On to `Cn1ccc2ncnc(Oc3ccc(NC(=O)Nc4ccncc4)c(Cl)c3)c21`, for which the “%Inh” value was 0% in assay [2]; 31% in assay [3]; 3% in [4]; 0% in assay [5]; 23% in assay [6]; 0% in assay [7].
On to `COc1ccc(CNC(=O)NC2CCN(c3ccnc(Nc4ccc(OC)cc4)n3)C2)cc1` (stereo not drawn) [GSK1379727], for which the “%Inh” value in assay [2] was determined as 0%; in [3], 0%; in [4], 0%; in assay [5], 2%; in assay [6], 0%; in assay [7], 0%.
For the compound `COc1cc2c(cc1OCCN1CCN(C)CC1)ncc1c3ccc(C#N)cc3[nH]c21`, the “%Inh” value in assay [2] is on record as 96.2%; in [3], 82%; in assay [4] it was 69%; in [5], 6%; in [6], 0%; in [7] it was 0%.
For the compound `CCCCCc1nc2c(N)ncnc2n1CCCCC` [SKF-97255], the “%Inh” value in assay [2] was determined as 6%; in [3], 31%; in [4] it was 30%; in assay [5], 0%; in [6] it was 26%; in assay [7], 0%.
As to `Cl.Nc1ncnc2occ(-c3ccc(NC(=O)Nc4cc(C(F)(F)F)ccc4F)cc3)c12` [SB-707548], the “%Inh” value in assay [2] was 0%; in [3], 99.1%; in assay [4], 50%; in [5] it was 81%; in assay [6], 0%; in assay [7], 1%.
As to `COc1ccc(COc2cc(-n3cnc4ccccc43)sc2C(N)=O)cc1` [GSK1024304], the “%Inh” value in assay [2] amounted to 29%; in assay [3], 0%; in [4] it was 0%; in assay [5], 15%; in [6], 0%; in assay [7] it was 0%.
Take `O=C(Nc1cccc(-c2nn3ncccc3c2-c2ccnc(Nc3cccc(C(F)(F)F)c3)n2)c1)c1c(F)cccc1F` [GSK299495]: the “%Inh” value in assay [2] was determined as 2%; in assay [3], 18%; in assay [4], 9%; in assay [5], 35%; in assay [6], 0%; in assay [7], 9%.
In the case of `Fc1ccc(-c2ncn(CCCN3CCOCC3)c2-c2ccccn2)cc1` [SB-211742], the “%Inh” value in assay [2] was 0%; in assay [3], 39%; in assay [4], 12%; in assay [5] it was 7%; in assay [6] it was 1%; in [7], 0%.
`CSc1ccc(-c2cc3ncnc(SCC(=O)O)c3s2)cc1`: the “%Inh” value in assay [2], in assay [3], in assay [4], in assay [5], in assay [6] and in assay [7] was 0% throughout.
With `CN1c2ccc(NCc3ccc(F)cc3)cc2-c2c(cnn2C)S1(=O)=O`, the “%Inh” value in assay [2] was 0%; in assay [3] it was 21%; in assay [4], 9%; in assay [5], 0%; in [6], 0%; in assay [7], 0%.
Turning to `O=C(NOCC1CC1)c1ccc(F)c(F)c1Nc1ccc(I)cc1Cl`, the “%Inh” value in [2], in assay [3], in [4], in assay [5], in assay [6] and in assay [7] was 0% throughout.
On to `CC(C)(CN)c1nc(-c2ccc(Cl)c(O)c2)c(-c2ccncc2)[nH]1.O=C(O)C(F)(F)F` [SB-477794], for which the “%Inh” value in assay [2] is 0%; in assay [3] (1 µM), 96.1% and 94.7%; in [4] (1 µM) it was 99.4% and 98.9%; in [5] (1 µM), 92.4% and 89%; in assay [6] (1 µM), 87% and 91.7%; in assay [7] (1 µM), 96.5% and 93.4%.
Regarding `CCc1ccnc(/C=C/c2n[nH]c3cc(Sc4ccccc4C(=O)NC)ccc23)c1`, the “%Inh” value in assay [2] is reported as 22%; in [3], 98%; in assay [4] it was 89%; in [5], 76%; in assay [6], 3%; in assay [7], 0%.
As for `Cc1cccc(-c2nc(Nc3ccc4ncsc4c3)c3ccccc3n2)n1` [GW867588], the “%Inh” value stood at 7% in assay [2]; 0% in assay [3]; 0% in [4]; 20% in assay [5]; 35% in assay [6]; 15% in assay [7].
Take `CN1c2ccc(CNc3ccc(F)cc3)cc2-c2c(cnn2C)S1(=O)=O`: the “%Inh” value amounted to 0% in assay [2]; 21% in assay [3]; 0% in assay [4]; 0% in [5]; 0% in assay [6]; 0% in [7].
`Cc1c(Cn2c(C)nn3c(=O)cc(N4CCOC(C)C4)nc23)cccc1C(F)(F)F` (stereo not drawn) [GSK2344444]: the “%Inh” value in assay [2] was 0%; in assay [3], 0%; in assay [4], 0%; in assay [5] it was 11%; in assay [6], 0%; in [7], 0%.
`CC(=O)Nc1ccc(COc2ccc(Nc3ccnc4cc(-c5ccccn5)ccc34)cc2)cc1.Cl` [GW440148]: the “%Inh” value was found to be 13% in [2]; 35% in [3]; 19% in assay [4]; 11% in assay [5]; 0% in assay [6]; 0% in assay [7].
Consider `COc1ccc(S(=O)(=O)NC2CCN(c3cc(C)nc(Nc4cccc(C#N)c4)n3)CC2)cc1.O=C(O)C(F)(F)F` [GSK1653539], for which the “%Inh” value in assay [2] is 0%; in assay [3], 0%; in assay [4], 0%; in [5], 1%; in assay [6] it was 0%; in assay [7], 0%.
For the compound `NCC(NC(=O)c1cc(-c2cn[nH]c2)c(-c2ccnc3[nH]ccc23)s1)c1ccccc1.O=C(O)C(F)(F)F.O=C(O)C(F)(F)F` (stereo not drawn) [GSK1325775], the “%Inh” value in assay [2] is listed as 86%; in [3], 1%; in assay [4], 0%; in [5] it was 0%; in assay [6], 0%; in [7], 52%.
Turning to `Fc1ccc(-c2nn3c(OCC(F)(F)F)cccc3c2-c2ccncc2)cc1` [GW514784], the “%Inh” value was determined as 0% in assay [2]; 0% in assay [3]; 0% in [4]; 5% in [5]; 61% in [6]; 13% in assay [7].
With `Cc1c2ccc(N(C)c3ccnc(Nc4cccc(S(N)(=O)=O)c4)n3)cc2nn1Cc1ccccc1.Cl.Cl` [GW787226], the “%Inh” value in assay [2] is 2%; in assay [3] it was 98.4%; in assay [4], 61%; in assay [5], 71%; in assay [6], 6%; in assay [7], 0%.
`O=C(NCCCN1CCOCC1)c1cccc(Nc2nccc(Nc3ccc(Oc4ccccc4)cc3)n2)c1` [GW663929]: the “%Inh” value in assay [2] is 8%; in assay [3], 73%; in assay [4], 45%; in [5], 47%; in assay [6] it was 0%; in [7], 14%.
For the compound `Cl.Cl.Cl.Fc1ccc(-c2ncn(C3CCNCC3)c2-c2ccnc(Nc3ccccc3)n2)cc1` [SB-238039], the “%Inh” value was 0% in assay [2]; 0% and 63% in assay [3] (1 µM); 31% and 12% in assay [4] (1 µM); 5% and 3% in assay [5] (1 µM); 58% and 31% in assay [6] (1 µM); 16% in assay [7].
As to `Nc1nc(-c2ccc3c(N)n[nH]c3c2)cc(N2CCCC2)n1` [GSK2227430], the “%Inh” value in assay [2] turned out to be 17%; in assay [3], 0%; in [4] it was 0%; in assay [5], 0%; in [6], 0%; in [7], 0%.
Consider `COc1cc(Nc2nccc(N3CCC(NC(=O)c4cccc(NC(C)=O)c4)C3)n2)cc(OC)c1OC` (stereo not drawn) [GSK1379754], for which the “%Inh” value was found to be 76% in assay [2]; 0% in assay [3]; 0% in assay [4]; 13% in [5]; 0% in [6]; 63% in assay [7].
Regarding `Cn1cc(-c2ccc3c(c2)CCN3C(=O)Cc2ccccc2Cl)c2c(N)ncnc21` [GSK2608885], the “%Inh” value is listed as 25% in assay [2]; 95.9% in [3]; 23% in assay [4]; 85% in assay [5]; 0% in assay [6]; 0% in [7].
As for `COc1ccc(Nc2nccc(N3CCC(NC(=O)Nc4cc(C)ccc4C)C3)n2)cc1` (stereo not drawn) [GSK1379741], the “%Inh” value in assay [2] is reported as 17%; in assay [3], 0%; in assay [4] it was 0%; in assay [5], 14%; in [6] it was 0%; in assay [7] it was 0%.
Regarding `Cc1nnc(-c2ccc3occ(-c4ccc(C(C)O)cc4)c3c2)o1` (stereo not drawn), the “%Inh” value in assay [2] is recorded as 23%; in [3] it was 64%; in assay [4], 36%; in assay [5], 8%; in assay [6], 14%; in [7], 15%.
For `Cc1nnc(-c2ccc3ncc(-c4ccc(S(C)=O)cc4)n3c2)o1` (stereo not drawn), the “%Inh” value in [2] was 41%; in [3] it was 44%; in [4], 6%; in assay [5], 7%; in assay [6], 0%; in [7], 0%.
